The structures appear in SMILES notation. The campaign covered roughly 360,000 compounds. About 1,100 (0.31%) were called active. The list comes from a sample in which actives are over-represented; it also holds similar structures and randomly drawn compounds. A number with no mark means an inactive call. Cut-off read from the data, not from the text of the source: active = activity change below about -80%; inconclusive = mostly about -51% to -80%; inactive = weaker than that.
% is set by controls: 0 for no effect and ±100 for the full control effect.

This assay has as its target RAC-alpha serine/threonine-protein kinase (Homo sapiens) (UniProt P31749). The assay can be described thus: HTS Assay for Inhibitors of Akt Phophorylation: Primary Screen. The settings on record: Neuro2A IGF-stimulated pAkt S473 HTRF, 20 min; at 50 µM, hits give low values. From the text:
The serine/threonine protein kinase Akt (protein kinase B) regulates various cellular processes, including cell survival, growth, proliferation, migration and differentiation. It has been well established that Akt is activated through two essential steps involving membrane translocation and phosphorylation. Cytosolic Akt is recruited to the plasma membrane via the interaction between the PH domain and membrane PIP3 produced by phosphoinositide-3 kinase (PI3K) upon growth factor receptor stimulation. The membrane-Akt interaction results in conformational changes of Akt, enabling its activation through phosphorylation at T308 in the kinase domain and at S473 in the C-terminal hydrophobic motif by PDK1 and mTOR-rictor complex (mTORC2), respectively. […] These findings indicate that S473 phosphorylation, as an important modulator of Akt activation, may be a valuable drug target for cell growth, survival, proliferation and differentiation. These inhibitors also may have significant therapeutic potential with fewer side effects, especially for the conditions involving hyperactive Akt signaling, such as cancer and Alzheimer's disease.
To this end, a miniaturized assay was developed to be screened against the Molecular Libraries Small Molecule Repository (MLSMR).
NIH Chemical Genomics Center [NCGC]
NIH Molecular Libraries Probe Centers Network [MLPCN]
Assay Submitter (PI): Hee-Yong Kim, National Institute on Alcohol Abuse and Alcoholism
3 uL of Neuro2A cell suspension in DMEM containing 0.5% FBS and […] antibiotics mix was plated in a white solid bottom tissue culture-treated 1536-well plate (Greiner Bio-One, Monroe, NC) at 4,500 cells per well and incubated overnight at 37 deg C. 23 nL/well of compound solutions in DMSO was added with Pintool transfer (Kalypsis, San Diego, CA) at single […] final concentration. Then, the cells were stimulated with 1.5 uL of IGF (6 nM final concentration) and incubated at 37 deg C for 20 min. The reaction was terminated by the addition of 1.5 uL blocking reagent mixed with lysis buffer (1:25 correspondingly) provided with HTRF(R) Phospho Akt (Ser473) kit (Cisbio US, Bedford, MA), with following incubation for 50 min at ambient temperature. The detection HTRF conjugates from the kit were prepared according to the protocol, pre-mixed 1:1 prior to dispensing, and 2 uL/well was added with BioRAPTR FRD dispenser (Beckman Coulter). The assay plates were incubated for 24 hours at ambient temperature, and the HTRF fluorescence was measured using Envision plate reader (PerkinElmer) with excitation at 330nm, emission at 615nm (Eu(3)-Cryptate donor signal) and 665nm (d2 acceptor signal). The ratio of […] was calculated for each well.
`CCOC(=O)CN(C(=O)CN1CCOCC1)c1ccc(Br)cc1`: the activity change is 1.02%.
Then `c1ccc(Nc2nc(-c3ccncc3)cs2)nc1`, with -89.8% (active); and `CSCCC(C(=O)NC(C)(C)C)n1c(-c2ccccc2)nc2ccccc21` (stereo unspecified), with “inactive”; and `C=Cc1ccc(C(=O)N2CCCC(CCC(=O)N3CCN(c4ccccn4)CC3)C2)cc1` (stereo unspecified), with “inactive”.
`COc1ccc(C(C(=O)NCc2ccccc2)n2c(=O)c(-c3ccccc3)nc3ccccc32)cc1` (stereo unspecified): the activity change entry was “inactive”.
Then `COC(=O)C1(C(=O)OC)C[C@H](c2ccccc2)N(Cc2ccccc2OC)[C@@H]1c1ccccc1`, with “inactive”; and `CS(=O)(=O)N(CC(=O)N1CCc2ccccc2C1)c1ccc(Br)cc1`, with “inactive”; and `Cc1cc(NC(=O)CSc2nc(C(C)C)nc3sc4c(c23)CCC(C)C4)no1` (stereo unspecified), with -89.6% (active).
Then `Cc1noc(C)c1S(=O)(=O)N(CC(=O)NCc1ccc(Cl)cc1)c1ccc2c(c1)OCO2`, with “inactive”; and `COC(=O)c1nc(NC(=O)c2ccc(Cl)cc2)n[nH]1`, with “inactive”; and `COc1cccc(-n2cc3c(c2-c2ccccc2)c(=O)n(C)c(=O)n3C)c1`, with -16.8%.
In the case of `CC(C)(Oc1ccc(Cl)cc1)C(=O)OCC(=O)NCCc1ccc(S(N)(=O)=O)cc1`, the activity change result is “inactive”.
Then `COc1ccc(-n2ncc3c(SCC(=O)NNC(C)=O)ncnc32)cc1`, with “inactive”; and `O=C1C(=O)N(CCN2CCOCC2)C(c2ccccn2)/C1=C(/O)c1ccc(Cl)cc1` (stereo unspecified), with -111% (active).
On to `Cc1ccc2[nH]c(=O)c(COC(=O)c3ccccn3)cc2c1`, for which the activity change is -7.82%.
For `CC(=O)C[C@@H]1OC[C@H](C)N1S(=O)(=O)c1ccc(C)cc1` the value was “inactive”.
Then `N#Cc1c(N)nc2c3c(sc(=N)c2c1N)NC(=O)CC3c1ccccc1Cl` (stereo unspecified), with -87.7% (active); and `Cc1ccc(S(=O)(=O)N2C[C@H]3n4c(=O)ccc(=O)n4C[C@H](OC(=O)NC4CCCC4)[C@@]3(O)C2)cc1`, with “inactive”.
With `Cc1ccc(C(=O)Nc2c(-c3ccccc3)[nH][nH]c2=O)cc1`, the activity change result was “inactive”.
For `CN(c1ccc(C(=O)N2CCc3ccccc3C2)cc1)S(C)(=O)=O` the value was -108% (active).
Then `Cc1ccc2c(c1)N(CC(=O)N(Cc1ccccn1)Cc1ccco1)C(=O)C(C(C)C)O2` (stereo unspecified), with 1.92%; and `CC(C)(C)n1nnnc1C(c1ccc2ncccc2c1)N1CCSCC1` (stereo unspecified), with “inactive”.
For `O=C(CN1C(=O)NC2(CCCCCC2)C1=O)NC1CC1` the value was “inactive”.
As for `CCc1ccccc1N(CC(=O)NCCSCc1ccco1)S(C)(=O)=O`, the activity change entry is “inactive”.
Turning to `Cc1cc(C)cc(NS(=O)(=O)c2ccc(Oc3ncc(C(F)(F)F)cc3Cl)cc2)c1`, the activity change was -13.6%.
As for `NC(=NC(=O)c1ccccc1)C1=C(O)CCC1=O`, the activity change is -110% (active).
For `COc1ccc(C)cc1NC(=O)CCS(=O)(=O)c1cccc2nonc12` the value was 16.6%; for `Cc1noc(COc2ccccc2OCc2onc(C)c2Cl)c1Cl`, -112% (active).
On to `O=C(C(Cc1ccccc1)n1cccc1)N1CCN(C2CCCCC2)CC1` (stereo unspecified), for which the activity change entry is “inactive”.
`Cc1ccc(F)cc1NC(=O)CSCc1c(C)noc1C`: the activity change result was “inactive”.
Then `O=C(N[C@H]1CC[C@H](CC(=O)N2CCCCC2)O[C@@H]1CO)c1cccc(F)c1`, with “inactive”; and `C=CCNC(=O)CC12CC3CC(C1)CC(CC(=O)NCC=C)(C3)C2`, with “inactive”.
Regarding `COc1c(Br)cc2c(C)c(C(=O)N3CCOCC3)oc2c1Br`, the activity change was -114% (active).
Consider `COc1ccc(CCNC(=O)COc2ccc3c(c2)OCO3)cc1`, for which the activity change entry was “inactive”.
As for `Cc1cccc(NC(=O)COC(=O)CCc2ccccc2)c1C`, the activity change result was “inactive”.
For `COCCn1c(-c2ccc(OC)c(OC)c2)nc2ccccc21` the value was -119% (active); for `CC(=O)c1c(C)[nH]c(C(=O)N2CCN(S(=O)(=O)c3ccc(F)c(F)c3)CC2)c1C`, “inactive”.
In the case of `CC(C)OC(=O)CC(=O)CC(O)c1cccc([N+](=O)[O-])c1` (stereo unspecified), the activity change entry was “inactive”.
Then `O=C(Nc1ccc2c(c1)C(=O)OC2)Nc1cccc2ccccc12`, with “inactive”; and `Cc1nnc(N/N=C/c2ccccn2)[nH]c1=O`, with “inactive”; and `Cc1ccc(-c2c3c(=O)n(C)c(=O)n(C)c3cn2-n2cnnc2)cc1`, with -111% (active).
For `CCCCC[C@H](C)N1C[C@@H](COCc2ccccc2)Oc2cc(N3CC[C@@H](N(C)C)C3)ccc2S1(=O)=O` the value was “inactive”; for `CC(C)c1nc(SCC(=O)Nc2cccc(C(=O)O)c2)c2c3c(sc2n1)CCCC3`, “inactive”; for `O=C(c1ccc2c(c1)N(Cc1ccc(F)cc1)C(=O)c1ccccc1S2(=O)=O)N1CCN(c2ccccn2)CC1`, “inactive”.
Then `O=C(C[C@H]1CC[C@@H](NC(=O)c2ccncc2)[C@@H](CO)O1)NCC1CC1`, with “inactive”.
With `Cc1cccc(-n2c(Cc3cc(=O)[nH]c(=O)[nH]3)nnc2SC(C)C)c1`, the activity change result was “inactive”.
Regarding `FC(F)(F)c1cc(-c2cccs2)nc(NCc2ccco2)n1`, the activity change is -2.47%.
For the compound `CC(C)(C)n1nc2c(c1NC(=O)c1ccc(S(=O)(=O)N3CCCC3)cc1)CS(=O)C2` (stereo unspecified), the activity change entry was “inactive”.
Consider `Cc1ccccc1NC(=O)c1ccccc1`, for which the activity change was -122% (active).
For `COc1ccc(C(O)C(O)(C(=O)OC(C)C)c2ccc(C)cc2)cc1` (stereo unspecified) the value was “inactive”; for `Nc1nc(C23CC4CC(CC(C4)C2)C3)cs1`, “inactive”.

Values taken from PubChem BioAssay AID651550 (National Center for Advancing Translational Sciences (NCATS), 2012).
